The panel holds about 83,000 compounds, 20% with a hit somewhere; the sample as a whole holds those more often.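 In brief: 96-well plates, 48 h treatment, single concentration, percent growth endpoint.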 Values without a mark were called inactive. Calls of active or inactive are those of the source. Rule for the calls: active = growth percent below 10; inactive = the rest.

Experimental findings from PubChem BioAssay (NCI) are described below.

Some test systems named below: SK-MEL-2 melanoma; SN12C renal; UO-31 renal; TK-10 renal; ACHN renal; CAKI-1 renal; A498 renal; MOLT-4 leukemia; CCRF-CEM leukemia.
Assay in all cases: NCI-60 one-dose screen, 48 h (100 = growth as untreated, 0 = no growth, -100 = all killed)
Conditions in all cases: 10 µM unless noted

Take `CC(C)(C)c1[nH]nc2c1C(c1cc3ccccc3[nH]c1=O)Nc1cc(C(=O)OCc3ccccc3)ccc1N2` (stereo unspecified): the growth in the assay on SK-MEL-2 melanoma is 67%; with SN12C renal, 61.2%; with UO-31 renal, 47.2%; in the assay on TK-10 renal it was 47.6%; with ACHN renal it was 28.6%; in the assay on CAKI-1 renal, 54.6%. Also, the growth in the assay on A498 renal is 65%; in the assay on MOLT-4 leukemia, 18%.

As to `Cc1cc(Nc2ccc(F)cc2)nc(N2CCN(c3ccnc4cc(Cl)ccc34)CC2)n1`, the growth is 4.35% (active) with SK-MEL-2 melanoma; 30.2% with SN12C renal; 3.92% (active) with UO-31 renal; 8.31% (active) in the assay with TK-10 renal; 2.61% (active) in the assay with ACHN renal; -1.6% (active) in the assay with A498 renal. Further, the growth in the assay with CCRF-CEM leukemia was 15.5%; with MOLT-4 leukemia, 6.8% (active).

Take `CCc1ccc(-c2ccc(Nc3ccccc3)nn2)cc1S(N)(=O)=O`: the growth was 78.9% with SK-MEL-2 melanoma; 88.6% in the assay on SN12C renal; 101% in the assay with UO-31 renal; 116% in the assay on TK-10 renal; 77% in the assay with ACHN renal; 92.6% in the assay with CAKI-1 renal. In the assay on A498 renal, the growth is 72.2%.

Take `c1ccc(C2Cc3ccccc3C2=NC2CCCCC2)cc1` (stereo unspecified): the growth in the assay on SK-MEL-2 melanoma is 93.5%; in the assay with SN12C renal it was 101%; in the assay on UO-31 renal, 89.5%; with TK-10 renal, 103%; in the assay on ACHN renal it was 97%; in the assay on A498 renal it was 97.9%. The growth in the assay with CCRF-CEM leukemia is 94.8%; in the assay on MOLT-4 leukemia, 102%.

As to `COc1ccc(C(=O)c2cc(OC)c(OC)c(OC)c2)cc1/C=C/C(=O)c1cc(OC)c(OC)c(OC)c1`, the growth is 116% in the assay on SK-MEL-2 melanoma; 96.2% with SN12C renal; 66.2% in the assay on UO-31 renal; 140% in the assay on TK-10 renal; 89.3% in the assay on ACHN renal; 96.2% with A498 renal. For the same molecule, the growth in the assay with CCRF-CEM leukemia was 60.5%; with MOLT-4 leukemia, 88.3%.

Regarding `[B-][N+](CC)(CC)c1ccccc1`, the growth with SK-MEL-2 melanoma is 113%; in the assay on SN12C renal it was 108%; in the assay with UO-31 renal, 83.8%; in the assay with TK-10 renal, 110%; in the assay on ACHN renal it was 95.1%; in the assay on A498 renal, 108%. In addition, the growth in the assay on CCRF-CEM leukemia was -12.5% (active); in the assay with MOLT-4 leukemia, 95.2%.

Regarding `COc1ccc(/C(=C\c2ccc3c(c2)OCO3)C(=O)Nc2nc3ccccc3s2)cc1OC`, the growth was 92.6% with SK-MEL-2 melanoma; 102% in the assay with SN12C renal; -6.51% (active) in the assay on UO-31 renal; 96.6% in the assay with TK-10 renal; 97.7% in the assay with ACHN renal; 79% in the assay on CAKI-1 renal. The growth in the assay on A498 renal was 78.8%; with MOLT-4 leukemia, 74.4%.

With `C/C(=N/NC(N)=S)C(=O)O`, the growth in the assay on SK-MEL-2 melanoma was 118%; in the assay with SN12C renal it was 80.6%; in the assay on UO-31 renal, 73.6%; in the assay with TK-10 renal it was 119%; in the assay on ACHN renal, 91.7%; in the assay with A498 renal, 110%.

On to `OCCNc1nc(Nc2ccc(Cl)c(Cl)c2)nc2ccccc12`, for which the growth with SK-MEL-2 melanoma is 64.1%; in the assay with SN12C renal it was 37.2%; in the assay with UO-31 renal, 47.6%; with TK-10 renal, 50%; with ACHN renal it was 59.7%; in the assay with A498 renal, 47%. The growth in the assay with CCRF-CEM leukemia is 15.7%; with MOLT-4 leukemia, 6.93% (active).

`COc1cc2c(cc1OC)C(=O)/C(=C/c1cc(-c3ccc4c(c3)OCO4)n[nH]1)C2`: the growth with SK-MEL-2 melanoma was 81.3%; with SN12C renal it was 6.08% (active); with UO-31 renal, -72.6% (active); in the assay on TK-10 renal it was -9.8% (active); with ACHN renal, -7.41% (active); in the assay with CAKI-1 renal it was 56.4%. In addition, in the assay on A498 renal, the growth was 25.8%.

Regarding `COC(=O)[C@@H]1[C@H]2C[C@H]3c4[nH]c5cc(OC)ccc5c4CCN3C[C@@H]2C[C@H](OC(=O)/C=C/c2ccnc(OC)c2)[C@H]1OC`, the growth is 106% in the assay on SK-MEL-2 melanoma; 99.2% in the assay on SN12C renal; 67.5% in the assay with UO-31 renal; 87.3% with TK-10 renal; 66.1% in the assay with ACHN renal; 79.4% in the assay with A498 renal. Further, the figures for the growth in the assay with CCRF-CEM leukemia and in the assay on MOLT-4 leukemia were 93.7% and 75.9%, respectively.

As to `CC(C)=CCC/C(C)=C/CC/C(C)=C/CC/C(C)=C/CSC[C@H](NC(=O)CCCCCN1CCN(C)CC1)C(=O)NC1CCCCC1`, the growth is 97.6% with SK-MEL-2 melanoma; 97.7% with SN12C renal; 67.3% with UO-31 renal; 111% in the assay with TK-10 renal; 83.4% with ACHN renal; 92.9% with A498 renal. Besides, the growth with CCRF-CEM leukemia was 17.4%.

Consider `NC1(N)C=CC2=C(C=C1)C1(N)C3=C(C=CC(N)(N)C=C3)N2C2(N)C3=C(C=CC(N)(N)C=C3)N1C1=C2C=CC(N)(N)C=C1`, for which the growth with SK-MEL-2 melanoma was 103%; in the assay with SN12C renal, 82.2%; in the assay with UO-31 renal it was 59.9%; in the assay with TK-10 renal, 119%; in the assay on ACHN renal, 83.5%; in the assay with CAKI-1 renal, 70.8%. The growth in the assay on A498 renal was 88.3%; in the assay with MOLT-4 leukemia it was 32.6%.

Regarding `COc1ccc2c(c1)C/C(=C\c1cc(-c3ccc4c(c3)OCO4)n[nH]1)C2=O`, the growth with SK-MEL-2 melanoma is 128%; in the assay on SN12C renal, 95.2%; in the assay with UO-31 renal, 75.1%; with TK-10 renal, 162%; in the assay with ACHN renal, 82.8%; in the assay on CAKI-1 renal, 90.3%. For the same molecule, the growth with A498 renal was 85.5%.
